Key:
Assay in all cases: log2 ratio of Biotin-Ahx-Ub-VS probe labelling (fragment/DMSO); higher = less target engagement (more negative = stronger competition), active = hit call of the paper (q ≤ 0.05, log2 ratio ≤ -1)
Settings in all cases: compound concentration: 200 uM; treatment time: 3 h
OTUD6B = molecular target: T1, OTUD6B (UniProt Q8N6M0)
T1 sequence (whole entry): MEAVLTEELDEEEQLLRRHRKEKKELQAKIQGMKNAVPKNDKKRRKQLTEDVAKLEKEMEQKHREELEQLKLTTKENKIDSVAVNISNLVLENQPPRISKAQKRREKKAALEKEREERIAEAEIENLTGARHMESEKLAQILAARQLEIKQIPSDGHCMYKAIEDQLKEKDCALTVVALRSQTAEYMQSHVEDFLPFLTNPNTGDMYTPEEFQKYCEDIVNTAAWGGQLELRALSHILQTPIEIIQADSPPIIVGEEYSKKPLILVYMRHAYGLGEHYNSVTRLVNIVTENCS
Procedure, shortened: (§1)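 Each value is an average log2 ratio of fragment to vehicle, tested by unpaired t-test. The underlying Spectronaut label-free quantities were global-median-normalised, and only proteins with ≥2 unique peptides were included. Triplicate HEK293T lysate samples (495 µg) were exposed to fragment at 200 µM or vehicle for 3 h, then to Biotin-Ahx-Ub-VS at 0.5 µM final for 1 h, before NeutrAvidin enrichment of labelled DUBs, LysC and trypsin digestion, and diaPASEF LC-MS/MS.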

OTUD7B = molecular target: T2, OTUD7B (UniProt Q6GQQ9)
T2 sequence (whole entry): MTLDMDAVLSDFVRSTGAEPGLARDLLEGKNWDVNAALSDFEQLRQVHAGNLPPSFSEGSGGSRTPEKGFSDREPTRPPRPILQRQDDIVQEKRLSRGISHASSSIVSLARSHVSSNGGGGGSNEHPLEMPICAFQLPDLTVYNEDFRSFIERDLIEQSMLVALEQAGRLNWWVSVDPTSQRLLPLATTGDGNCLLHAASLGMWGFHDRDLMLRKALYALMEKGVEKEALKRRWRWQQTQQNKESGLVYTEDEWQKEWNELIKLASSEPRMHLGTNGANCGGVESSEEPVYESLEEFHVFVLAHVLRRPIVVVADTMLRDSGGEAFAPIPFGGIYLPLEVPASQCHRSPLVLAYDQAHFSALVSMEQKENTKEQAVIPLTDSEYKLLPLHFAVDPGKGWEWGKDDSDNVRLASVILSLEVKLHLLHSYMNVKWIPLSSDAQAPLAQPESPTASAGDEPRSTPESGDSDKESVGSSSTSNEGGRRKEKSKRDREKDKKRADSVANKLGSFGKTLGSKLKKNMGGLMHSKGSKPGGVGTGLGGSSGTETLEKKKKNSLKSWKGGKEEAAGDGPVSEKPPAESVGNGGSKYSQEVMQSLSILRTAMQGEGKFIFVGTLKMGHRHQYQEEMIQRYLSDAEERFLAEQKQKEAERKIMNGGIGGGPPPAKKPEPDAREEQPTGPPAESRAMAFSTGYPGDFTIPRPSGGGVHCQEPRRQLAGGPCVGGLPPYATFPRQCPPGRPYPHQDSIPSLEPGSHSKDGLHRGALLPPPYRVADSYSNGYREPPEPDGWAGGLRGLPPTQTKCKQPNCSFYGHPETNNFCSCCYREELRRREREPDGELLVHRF
Procedure, shortened: as §1

PRPF8 = PRPF8 (UniProt Q6P2Q9)
Procedure, shortened: as §1

PSMD7 = molecular target: T3, PSMD7 (UniProt P51665)
T3 sequence (whole entry): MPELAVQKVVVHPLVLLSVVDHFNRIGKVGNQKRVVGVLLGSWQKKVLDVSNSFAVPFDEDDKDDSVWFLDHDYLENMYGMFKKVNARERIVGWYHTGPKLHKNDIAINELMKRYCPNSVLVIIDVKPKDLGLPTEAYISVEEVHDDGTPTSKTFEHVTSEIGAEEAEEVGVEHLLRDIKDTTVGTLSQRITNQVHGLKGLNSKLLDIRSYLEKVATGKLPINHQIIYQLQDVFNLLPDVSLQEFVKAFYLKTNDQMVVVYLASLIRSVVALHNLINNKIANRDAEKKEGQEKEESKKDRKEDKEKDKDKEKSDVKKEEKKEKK
Procedure, shortened: as §1

UCHL1 = UCHL1 (UniProt P09936)
Chain of UCHL1 (P09936 whole entry, looked up): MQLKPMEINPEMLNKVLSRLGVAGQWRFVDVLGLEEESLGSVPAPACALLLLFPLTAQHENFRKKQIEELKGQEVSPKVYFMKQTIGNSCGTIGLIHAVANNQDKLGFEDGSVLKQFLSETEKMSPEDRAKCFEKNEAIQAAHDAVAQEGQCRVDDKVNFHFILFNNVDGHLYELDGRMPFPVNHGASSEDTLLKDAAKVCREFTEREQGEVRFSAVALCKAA
Procedure, shortened: as §1

UCHL3 = molecular target: T4, UCHL3 (UniProt P15374)
T4 sequence (whole entry): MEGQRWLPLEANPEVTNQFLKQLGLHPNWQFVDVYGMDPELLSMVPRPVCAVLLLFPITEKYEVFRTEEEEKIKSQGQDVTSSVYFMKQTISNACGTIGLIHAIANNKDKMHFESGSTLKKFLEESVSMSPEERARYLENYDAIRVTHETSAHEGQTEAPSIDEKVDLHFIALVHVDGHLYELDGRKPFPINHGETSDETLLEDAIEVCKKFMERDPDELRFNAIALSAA
Procedure, shortened: as §1

UCHL5 = molecular target: T5, UCHL5 (UniProt Q9Y5K5)
T5 sequence (whole entry): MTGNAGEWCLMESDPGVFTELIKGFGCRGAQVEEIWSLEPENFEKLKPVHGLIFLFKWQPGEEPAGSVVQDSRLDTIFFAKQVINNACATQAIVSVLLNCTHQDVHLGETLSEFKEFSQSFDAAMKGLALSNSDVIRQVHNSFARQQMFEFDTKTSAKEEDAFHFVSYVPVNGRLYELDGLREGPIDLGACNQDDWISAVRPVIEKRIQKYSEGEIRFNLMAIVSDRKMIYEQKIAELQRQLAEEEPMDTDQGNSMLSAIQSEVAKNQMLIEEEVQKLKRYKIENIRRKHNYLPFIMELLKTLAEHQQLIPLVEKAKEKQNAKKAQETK
Procedure, shortened: as §1

USP10 = USP10 (UniProt Q14694)
Chain of USP10 (Q14694 whole entry): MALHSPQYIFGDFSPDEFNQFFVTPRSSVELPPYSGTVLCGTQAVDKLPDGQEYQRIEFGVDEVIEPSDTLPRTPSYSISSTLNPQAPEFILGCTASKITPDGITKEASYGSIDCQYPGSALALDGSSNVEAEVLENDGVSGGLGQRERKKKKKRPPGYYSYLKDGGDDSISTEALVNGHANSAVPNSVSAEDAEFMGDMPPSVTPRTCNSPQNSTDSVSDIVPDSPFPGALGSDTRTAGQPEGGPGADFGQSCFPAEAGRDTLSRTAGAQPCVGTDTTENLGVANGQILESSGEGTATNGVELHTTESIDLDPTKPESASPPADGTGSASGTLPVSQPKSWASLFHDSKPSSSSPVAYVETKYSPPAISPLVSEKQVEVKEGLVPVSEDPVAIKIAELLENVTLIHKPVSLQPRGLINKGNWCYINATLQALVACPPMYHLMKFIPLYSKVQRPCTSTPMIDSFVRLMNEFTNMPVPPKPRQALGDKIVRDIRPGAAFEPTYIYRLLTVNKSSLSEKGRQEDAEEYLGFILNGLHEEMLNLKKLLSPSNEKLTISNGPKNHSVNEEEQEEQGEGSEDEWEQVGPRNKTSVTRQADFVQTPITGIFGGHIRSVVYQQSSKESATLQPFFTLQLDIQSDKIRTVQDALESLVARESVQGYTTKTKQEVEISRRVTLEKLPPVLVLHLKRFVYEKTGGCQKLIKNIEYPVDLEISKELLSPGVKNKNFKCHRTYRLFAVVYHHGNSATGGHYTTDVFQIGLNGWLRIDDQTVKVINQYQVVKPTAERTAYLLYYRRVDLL
Procedure, shortened: as §1

USP15 = molecular target: T6, USP15 (UniProt Q9Y4E8)
T6 sequence (whole entry): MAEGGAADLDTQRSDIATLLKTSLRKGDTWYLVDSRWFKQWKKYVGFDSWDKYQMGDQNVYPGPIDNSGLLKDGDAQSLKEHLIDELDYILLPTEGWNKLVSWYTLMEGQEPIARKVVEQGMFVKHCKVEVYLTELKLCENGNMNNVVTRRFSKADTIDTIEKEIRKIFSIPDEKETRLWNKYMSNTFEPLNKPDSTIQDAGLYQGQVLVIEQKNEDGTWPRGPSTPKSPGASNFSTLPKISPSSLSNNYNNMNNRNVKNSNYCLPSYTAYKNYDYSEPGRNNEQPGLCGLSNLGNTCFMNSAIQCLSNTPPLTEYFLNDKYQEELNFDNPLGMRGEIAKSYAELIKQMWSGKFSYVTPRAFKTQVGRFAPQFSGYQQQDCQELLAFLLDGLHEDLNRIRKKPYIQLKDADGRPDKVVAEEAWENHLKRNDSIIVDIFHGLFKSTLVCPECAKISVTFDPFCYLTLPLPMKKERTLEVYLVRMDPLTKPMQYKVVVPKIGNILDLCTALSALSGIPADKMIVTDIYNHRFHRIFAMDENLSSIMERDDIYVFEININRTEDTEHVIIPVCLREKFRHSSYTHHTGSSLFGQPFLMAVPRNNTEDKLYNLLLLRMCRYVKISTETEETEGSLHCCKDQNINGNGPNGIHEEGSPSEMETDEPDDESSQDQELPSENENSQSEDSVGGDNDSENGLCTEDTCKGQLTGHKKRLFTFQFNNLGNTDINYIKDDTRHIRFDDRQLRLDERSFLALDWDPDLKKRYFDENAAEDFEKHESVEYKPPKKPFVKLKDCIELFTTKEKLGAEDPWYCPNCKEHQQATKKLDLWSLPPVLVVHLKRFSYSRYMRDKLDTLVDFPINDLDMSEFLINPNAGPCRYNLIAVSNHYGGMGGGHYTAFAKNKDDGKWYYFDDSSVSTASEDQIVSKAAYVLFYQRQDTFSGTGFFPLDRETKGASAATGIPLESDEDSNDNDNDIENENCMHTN
Procedure, shortened: as §1

USP16 = USP16 (UniProt Q9Y5T5)
Chain of USP16 (Q9Y5T5 whole entry, looked up): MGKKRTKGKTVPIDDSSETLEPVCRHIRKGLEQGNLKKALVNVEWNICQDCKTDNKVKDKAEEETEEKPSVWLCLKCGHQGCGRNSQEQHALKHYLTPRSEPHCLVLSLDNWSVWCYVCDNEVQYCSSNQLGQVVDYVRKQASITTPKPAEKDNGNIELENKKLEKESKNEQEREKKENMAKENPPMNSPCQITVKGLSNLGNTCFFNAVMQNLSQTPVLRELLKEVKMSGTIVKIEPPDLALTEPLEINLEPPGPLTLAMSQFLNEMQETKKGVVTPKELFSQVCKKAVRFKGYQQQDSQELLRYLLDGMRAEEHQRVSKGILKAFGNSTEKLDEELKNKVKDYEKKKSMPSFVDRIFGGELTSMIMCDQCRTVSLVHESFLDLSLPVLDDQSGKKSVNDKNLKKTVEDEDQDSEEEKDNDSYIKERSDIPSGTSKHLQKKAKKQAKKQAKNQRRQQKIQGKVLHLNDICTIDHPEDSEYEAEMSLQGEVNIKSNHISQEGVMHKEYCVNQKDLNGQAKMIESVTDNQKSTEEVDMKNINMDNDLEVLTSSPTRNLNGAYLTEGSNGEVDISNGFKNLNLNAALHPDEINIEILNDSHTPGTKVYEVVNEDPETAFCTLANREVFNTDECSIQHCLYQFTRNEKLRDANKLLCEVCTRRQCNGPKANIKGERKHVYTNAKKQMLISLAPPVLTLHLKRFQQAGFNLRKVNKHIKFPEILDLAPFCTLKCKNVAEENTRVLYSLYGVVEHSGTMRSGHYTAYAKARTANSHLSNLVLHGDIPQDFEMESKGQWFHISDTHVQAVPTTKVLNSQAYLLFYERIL
Procedure, shortened: as §1

Measured: log2 ratio of Biotin-Ahx-Ub-VS probe labelling

Cc1ccc(-c2nnc(C)[nH]2)c(NC(=O)CCl)c1
active: UCHL1 -1.14
inactive: OTUD6B -0.00419 | OTUD7B -0.183 | PRPF8 -0.0454 | PSMD7 -0.177 | UCHL3 0.176 | UCHL5 -0.152 | USP10 0.0193 | USP15 -0.0491 | USP16 0.114
